Source: the antibiotic and cytotoxicity screens of Wong et al. (2023)
The whole screen tested about 39,000 compounds, of which about 3,300 (8.5%) were called active. For the sample, actives were picked, then their nearest neighbours and some compounds at random.

Each compound was assayed on HepG2 (assay: cytotoxicity call (relative viability < 0.9)). Conditions: 10 µM.

Compound	cytotoxicity call
OC[C@@H](O)Cc1ccc2c(c1)OCO2	inactive
c1csc(N2CCNCC2)n1	inactive
NCCO.NCCO.O[AsH]O[AsH]O (configuration not stated)	active
CCCCC(=O)N1C[C@@H]2CCNC[C@@H]21	inactive
N[C@@H](C(=O)O)c1nn[nH]n1	inactive
CC12CCC3C(CCC4(O)CC(O)CCC34C=O)C1(O)CCC2C1=CC(=O)OC1 (configuration not stated)	active
O=C(O)C[C@H]1CC[C@@H]2NC[C@H](O)COC[C@H]2O1	inactive
C[C@@]1(O)[C@H](O)[C@@H](CO)O[C@H]1n1ccc2c(N)ncnc21	inactive
O=C1COC2(CNC2)CN1	inactive
Cc1cc([C@@H](C#N)c2ccc(Cl)cc2)c(Cl)cc1NC(=O)c1cc(I)cc(I)c1O	inactive
CC(=O)OC1CCC2(C)C(CCC3C2CCC2(C)C(C4=CC(=O)OC4)C(OC(C)=O)CC32O)C1 (configuration not stated)	active
C[C@H]1O[C@H](C[N+](C)(C)C)C[C@@H]1O	inactive
CCCCCCCCCCCCCC(=O)O[C@@H]1[C@@H](C)[C@@]2(O)[C@@H](C=C(CO)C[C@]3(O)C(=O)C(C)=C[C@@H]23)[C@@H]2C(C)(C)[C@]12OC(C)=O	active
O=C1C[C@H](c2ccccc2)[C@@H]2CNCCN12	inactive
O=C(O)Cc1cnc[nH]1	inactive
C=C1[C@@H](C)[C@H]2[C@H](Cc3ccccc3)NC(=O)[C@]23[C@H](OC(C)=O)/C=C/[C@](C)(O)C(=O)[C@@H](C)C/C=C/[C@H]3[C@@H]1O	active
NC[C@@H](CS(=O)(=O)O)c1ccc(Cl)cc1	inactive
COc1cc2c(cc1OC)C1CC(=O)C(CC(C)C)CN1CC2 (configuration not stated)	active
COc1ccc([C@H]2CC(=O)N3CCNC[C@@H]23)cc1	inactive
CC[C@@H](N)[C@@H](O)c1ccc(O)c(O)c1	inactive
C[N+]1(C)C2CCC1CC(OC(=O)C(CO)c1ccccc1)C2.O=[N+]([O-])[O-] (configuration not stated)	inactive
O=[N+]([O-])O[C@@H]1CO[C@H]2[C@@H]1OC[C@@H]2O	inactive
N#C[C@@]12[C@H]3CC=C[C@@H]1N2CC3 (some centres not stated)	inactive

Compound	cytotoxicity call
CCC1(C2=NCCN2)Cc2ccccc2O1.Cl (configuration not stated)	inactive
CN1C(=O)NC(=O)/C(=C\C=C\c2ccco2)C1=O	inactive
CO[C@H]1[C@@H](O)[C@@H](C)O[C@H](O[C@H]2CC[C@@]3(C)[C@H]4CC[C@@]5(C)[C@@H](C6=CC(=O)OC6)CC[C@]5(O)[C@@H]4CC[C@]3(O)C2)[C@@H]1O	inactive
C[C@@H](O)CN1C[C@H]2C[C@@H](C1)c1cccc(=O)n1C2	inactive
O=C(O)CN1C[C@@H]2C(NC(=O)c3ccno3)[C@H]2C1 (some centres not stated)	inactive
CC12CCC3C(CCC4CC(O)CCC43C)C1CCC2O (configuration not stated)	inactive
COCCCNC(=O)[C@@]1(Cc2ccccc2CN=[N+]=[N-])N=C(c2ccc(OCCCO)cc2)O[C@H]1c1ccccc1N=[N+]=[N-]	inactive
Cc1cc([N+](=O)[O-])cnc1N1CCNCC1	inactive
Cc1ccc(C[C@H]2CCCN2)cc1C	inactive
CO[C@H]1[C@@H](O)C[C@@H](O[C@H]2[C@@H](O)C[C@@H](O[C@H]3[C@@H](O)C[C@@H](O[C@H]4CC[C@@]5(C)[C@@H](CC[C@H]6[C@@H]5C[C@@H](O)[C@@]5(C)[C@H](C7=CC(=O)OC7)CC[C@@]65O)C4)O[C@@H]3C)O[C@@H]2C)O[C@@H]1C	active
CC(=O)O[C@H]1C[C@H](O[C@H]2[C@@H](O)C[C@H](O[C@H]3[C@@H](O)C[C@H](O[C@H]4CC[C@@]5(C)[C@@H](CC[C@H]6[C@@H]5C[C@@H](O)[C@]5(C)[C@@H](C7=CC(=O)OC7)CC[C@]65O)C4)O[C@@H]3C)O[C@@H]2C)O[C@H](C)[C@H]1O[C@@H]1O[C@H](CO)[C@@H](O)[C@H](O)[C@H]1O	active
CN1C(=O)[C@]23CC4=CC=C[C@H](O)[C@H]4N2C(=O)[C@@]1(CO)SS3	active
C[C@@H]1CC[C@@]2(OC1)O[C@H]1[C@@H](O)[C@H]3[C@H]4CC[C@H]5C[C@H](O[C@@H]6O[C@H](CO)[C@H](O[C@@H]7O[C@H](CO)[C@@H](O)[C@H](O[C@@H]8OC[C@@H](O)[C@H](O)[C@H]8O)[C@H]7O[C@@H]7O[C@H](CO)[C@H](O)[C@H](O[C@@H]8O[C@H](CO)[C@@H](O)[C@H](O)[C@H]8O)[C@H]7O)[C@H](O)[C@H]6O)[C@H](O)C[C@]5(C)[C@@H]4CC[C@]3(C)[C@H]1[C@@H]2C	inactive
[N-]=[N+]=NCC(=O)Nc1ccon1	inactive
CCCC[C@@H](C)[C@@H](OC(=O)C[C@@H](CC(=O)O)C(=O)O)[C@H](C[C@@H](C)C[C@H](O)CCCC[C@@H](O)C[C@H](O)[C@H](C)N)OC(=O)C[C@@H](CC(=O)O)C(=O)O	inactive
CC(=O)Oc1ccc(Cl)c2cccnc12	active
NCCNC[C@@H](N)CCCNC(N)=N[N+](=O)[O-].O=CC(F)(F)F	inactive
CN[C@@H]1[C@@H](O)[C@@H](O[C@@H]2[C@H](O)[C@@H](O[C@H]3O[C@H]([C@@H](C)O)[C@@H](O)[C@H](O)[C@H]3N)[C@H](N)C[C@@H]2N)OC[C@]1(C)O	inactive
O=c1[nH]c2ccccc2n1CCCN1CCC(n2c(=O)[nH]c3cc(Cl)ccc32)CC1	inactive
C[C@@H]1CN([C@@H](C)CO)C(=O)c2c(c3ccccc3n2C)-c2ccccc2CO[C@H]1CN(C)C(=O)Oc1ccccc1	inactive
O=c1[nH]oc2c1CCNC2	inactive
C[C@@H]1CC[C@@]2(OC1)O[C@H]1C[C@H]3[C@@H]4CC=C5C[C@@H](O[C@@H]6O[C@H](CO)[C@@H](O[C@@H]7O[C@@H](C)[C@H](O)[C@@H](O)[C@H]7O)[C@H](O)[C@H]6O[C@@H]6O[C@@H](C)[C@H](O)[C@@H](O)[C@H]6O)CC[C@]5(C)[C@H]4CC[C@]3(C)[C@H]1[C@@H]2C	active
CNC(=O)CN1CCOCC12CCN(c1cc(OC)ncn1)CC2	inactive

Compound	cytotoxicity call
CN1CCOC[C@]2(CCCNC2)C1	inactive
O=C1CC2(CCNCC2)CN1	inactive
CN1CC(CNC(=O)OCc2ccccc2)CC2c3cccc4c3c(cn4C)CC21 (configuration not stated)	active
CN[C@@H]1[C@@H](O)[C@@H](O[C@@H]2[C@@H](O)[C@H](O[C@H]3O[C@H](CN)CC[C@H]3N)[C@@H](N)C[C@H]2N)OC[C@]1(C)O.CN[C@@H]1[C@@H](O)[C@@H](O[C@@H]2[C@@H](O)[C@H](O[C@H]3O[C@H]([C@@H](C)N)CC[C@H]3N)[C@@H](N)C[C@H]2N)OC[C@]1(C)O.CN[C@@H]1[C@@H](O)[C@@H](O[C@@H]2[C@@H](O)[C@H](O[C@H]3O[C@H]([C@@H](C)NC)CC[C@H]3N)[C@@H](N)C[C@H]2N)OC[C@]1(C)O	inactive
NC1(c2ccc(F)cc2)CCC1	inactive
Cc1cc[n+](C)cc1	inactive
OC[C@@H]1[C@@H](O)[C@H](O)[C@H]2[C@@H](O)CCN21	inactive
COc1ccc(C[C@@H](N)c2ccc(C)cn2)cc1OC	inactive
C[C@H]1CN([C@@H](C)CO)C(=O)CCCn2nncc2CO[C@@H]1CN(C)C(=O)Oc1ccc2ccccc2c1	inactive
O=c1[nH]c2ccccc2n1C1CCN(Cc2ccc(-c3nc4cc5[nH]cnc5cc4nc3-c3ccccc3)cc2)CC1	active
CO[C@H]1C[C@H](O[C@H]2CC[C@]3(C=O)[C@H]4CC[C@]5(C)[C@@H](C6=CC(=O)OC6)CC[C@]5(O)[C@@H]4CC[C@]3(O)C2)O[C@H](C)[C@H]1O	active
CN1C2CCC1CC(OC(=O)C(CO)c1ccccc1)C2.O=S(=O)(O)O (configuration not stated)	inactive
O=C(O)CC[N+](=O)[O-]	inactive
CCCCC1C(=O)NC(=S)NC1=O	inactive
O=C([O-])Cc1ccccc1.[Na+]	inactive
CN(C)C(=O)CN1CCN(C)C(=O)[C@]12CCN(c1ncccn1)C2	inactive
CCC1CN2CCc3cc(OC)c(OC)cc3C2CC1CC1NCCc2cc(OC)c(OC)cc21.Cl.Cl (configuration not stated)	active
NNc1ccn([C@H]2O[C@@H](CO)[C@@H](O)[C@@H]2O)c(=O)n1	inactive
N[C@H]1CNC(=O)C1	inactive
CC1(C)CCNC1=O	inactive
CN(C)C(=O)[C@@]1(Cc2ccccc2CN=[N+]=[N-])N=C(c2ccc(OCCCO)cc2)O[C@H]1c1ccccc1N=[N+]=[N-]	active
O=C1NC2(CCNCC2)C[C@@H]1c1ccncc1	inactive
c1ccc2cc3c(cc2c1)-c1cccc2cccc-3c12	active

Compound	cytotoxicity call
O.O=c1ccc2cc(OC3OC(CO)C(O)C(O)C3O)c(O)cc2o1 (configuration not stated)	inactive
Cc1nc(-c2ccc(-c3ccc(C(=O)N4CCc5cc6c(cc54)C4(CCN(C)CC4)CO6)cc3)c(C)c2)no1	active
COS(C)(=O)=O	inactive
CC(C)(O)/C=C/C(=O)[C@](C)(O)[C@H]1[C@H](O)C[C@@]2(C)[C@H]3CC=C4[C@@H](CC(=O)C(=O)C4(C)C)[C@]3(C)C(=O)C[C@]12C	active
c1cc(N2CCNCC2)ccn1	inactive
N[C@@]1(C(=O)O)CC[C@H](C(=O)O)C1.N[C@]1(C(=O)O)CC[C@@H](C(=O)O)C1	inactive
C1CCC(NC2CCCC2)CC1	inactive
CN(C)C1=NC(=O)C2(CCNCC2)N1	inactive
COC(=O)C[C@@H]1CC[C@H]2NC[C@H](O)COC[C@@H]2O1	inactive
NC1=NC(=O)N2C[C@@H]12	inactive
CC[C@@H](C)C(=O)O[C@H]1[C@H](O)[C@H]2[C@@H](CN3C[C@@H](C)CC[C@@H]3[C@@]2(C)O)[C@H]2C[C@]34O[C@]5(O)[C@@H](OC(=O)[C@@](C)(O)[C@@H](C)O)CC[C@@]3(C)[C@@H]5[C@@H](OC(C)=O)[C@@H](OC(C)=O)[C@@H]4[C@@]21O	active
CC=C(C)C(=O)OC1CCC2(C)C3CCC4C5(O)CC(O)C6(O)C(CN7CC(C)CCC7C6(C)O)C5(O)CC42OC13O.Cl (configuration not stated)	inactive
O=C(NC[C@H]1CC[C@]2(CNCCOC2)O1)c1ccnnc1	inactive
CO[C@@H]1C[C@@H](C[C@H]2CC[C@H](C)[C@H]([C@@H](C)C(=O)O)O2)O[C@]2(O[C@](C)([C@H]3CC[C@@](C)([C@H]4O[C@@H]([C@H]5O[C@@](O)(CO)[C@H](C)C[C@@H]5C)C[C@@H]4C)O3)C[C@H]2C)[C@@H]1C	active
OCC(CO)N1CCC2(CCNCC2)CC1	inactive
CNC(C)C(O)c1ccccc1.Cl (configuration not stated)	inactive
O[C@@H]1[C@@H]2C[C@H]3[C@H]1N[C@@H]1C[C@@H]2[C@@H]3[C@H]1O	inactive
COc1ccc2c(c1OC)C(=O)OC2C1c2cc3c(cc2CCN1C)OCO3 (configuration not stated)	inactive
C=CCC1(O)CCC2C3CCC4=CC(=O)CCC4=C3C=CC21C (configuration not stated)	inactive
COc1ccc2cc(CCN)c(=O)[nH]c2c1	inactive
CCCC(=O)c1c(O)[nH]c(=O)[nH]c1=O	inactive
CC12CCC3C(CCC45OC4C(O)=C(C#N)CC35C)C1CCC2O (configuration not stated)	inactive
O=C(c1ccco1)N1C[C@H]2CN[C@@H](C2)C1	inactive
